The source of these data is PubChem BioAssay AID1851 (National Center for Advancing Translational Sciences (NCATS), 2009).

About 5,800 (36%) of roughly 16,000 compounds were called active. Not shown: some 23% with an inconclusive outcome. This is one part of the list. Values without a mark were called inactive. Calls follow the shape of the dose curve; as a rule, active = well fitted curve in the direction sought with a large enough effect; inconclusive = small, poorly fitted or top-dose-only effect, or effect the other way; inactive = no such curve, though single readings can be large or run the other way.
% is scaled to controls: 0 for no effect and ±100 for the full control effect.

This test deals with Cytochrome P450 2C19 (Homo sapiens) (UniProt P33261). Nature of the test: Cytochrome panel assay with activity outcomes. Particulars: recombinant CYP, pro-luciferin dealkylation, luminescence, p450-cyp2c19; series mostly up to 57.1 µM; activity, negative = inhibition: at the top concentration.
Chain of Cytochrome P450 2C19 (Homo sapiens) (P33261 whole entry, looked up): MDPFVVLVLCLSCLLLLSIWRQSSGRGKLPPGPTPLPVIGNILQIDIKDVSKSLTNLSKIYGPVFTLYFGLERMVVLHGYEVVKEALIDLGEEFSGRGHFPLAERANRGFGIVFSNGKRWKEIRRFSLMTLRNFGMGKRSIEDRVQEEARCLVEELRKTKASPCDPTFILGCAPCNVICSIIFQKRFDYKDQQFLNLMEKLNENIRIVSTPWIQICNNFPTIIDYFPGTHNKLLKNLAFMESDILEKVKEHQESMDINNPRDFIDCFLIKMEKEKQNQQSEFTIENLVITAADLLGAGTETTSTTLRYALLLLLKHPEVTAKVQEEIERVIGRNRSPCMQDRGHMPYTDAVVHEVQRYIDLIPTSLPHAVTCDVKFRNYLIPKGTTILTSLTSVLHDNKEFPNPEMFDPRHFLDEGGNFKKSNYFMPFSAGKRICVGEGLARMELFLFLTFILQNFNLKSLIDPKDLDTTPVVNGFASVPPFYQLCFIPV
Take `CCN1CCN(c2cc(=O)n(-c3cc(Cl)ccc3C)c(=O)[nH]2)CC1`: the “activity, negative = inhibition” value was -12%.

In the case of `CC(C)n1nnnc1SCC(=O)NCCc1ccccc1`, the AC50 is 7.94 µM (active).

In the case of `O=C(CN1CCN(c2ccc(Cl)cc2)CC1)Nc1cccc(F)c1`, the AC50 is 5.01 µM (active).

Consider `O=C(CCn1nc(-c2ccc(Cl)cc2)ccc1=O)NCc1ccccn1`, for which the “activity, negative = inhibition” value was -24.9%.

Consider `CCN(CC)c1ccc(/C=C/c2nc3ccccc3s2)cc1`, for which the concentration at half-maximal activity (AC50) is 2 µM (active).

Regarding `O=C(COC(=O)c1cccc(S(=O)(=O)N2CCOCC2)c1)Nc1nc(-c2ccccc2Cl)cs1`, the concentration at half-maximal activity (AC50) was 3.98 µM (active).

Consider `COc1ccc(-c2ccc(/C=C3\C(=O)N(c4ccccc4)N=C3c3ccccc3)o2)c([N+](=O)[O-])c1`, for which the AC50 is 2.51 µM (active).

In the case of `COc1ccccc1CNc1nc(-c2ccc3c(c2)OCO3)nc2ccccc12`, the AC50 was 3.16 µM (active).

Take `O=[N+]([O-])c1ccc(NN=C2c3ccccc3Cc3ccccc32)c([N+](=O)[O-])c1`: the activity, negative = inhibition is -15.8% [at 11.4 µM].

As to `COc1cccc(-c2cncnc2NCCc2c[nH]c3ccc(OC)cc23)c1`, the AC50 is 0.316 µM (active).

For `CCOc1ccc(OCC)c(-c2c(=O)n(OCc3ccc(C(C)(C)C)cc3)c3ccccc3[n+]2[O-])c1`, the AC50 was 1.58 µM (active).

On to `CC(=O)Nc1ccc(S(=O)(=O)N=S(C)C)cc1`, for which the activity, negative = inhibition was 14.7% [at 11.4 µM].

For the compound `Cc1c(N(C)CS(=O)(=O)O)c(=O)n(-c2ccccc2)n1C`, the activity, negative = inhibition was 8.53% [at 25.6 µM].

Turning to `COc1ccc2[nH]cc(CCNc3ccnc(-c4ccc5c(c4)OCO5)n3)c2c1`, the concentration at half-maximal activity (AC50) is 0.631 µM (active).

`CC(C)CC(=O)N1CCN(Cc2cccc(F)c2)CC1`: the AC50 was 3.55 µM (active).

As to `NS(=O)(=O)c1ccc(N=Nc2c(O)c(C(=O)O)cc3ccccc23)cc1`, the activity, negative = inhibition was 9.68% [at 11.4 µM].

With `Nc1nc(SCC(=O)Nc2ccccc2Sc2ccc(Cl)cc2)n[nH]1`, the AC50 was 0.0631 µM (active).

Regarding `NS(=O)(=O)c1ccc(N=Nc2cc3ccccc3c(C(=O)O)c2O)cc1`, the activity, negative = inhibition is -28.9% [at 11.4 µM].

As to `COc1cccc(C=NC=Nc2cccc(OC)c2)c1`, the “activity, negative = inhibition” value is 13.9%.

Take `O=c1ccn(-c2cccc(C(F)(F)F)c2)nc1-c1ccn(-c2ccccc2F)n1`: the AC50 is 17.8 µM (active).

As for `COCCNC(=O)CSc1ncnc2sccc12`, the “activity, negative = inhibition” value is -22.8%.

For the compound `CCOC(=O)c1c(C)c(C)n2c1NC(=O)C2`, the “activity, negative = inhibition” value was 1.54% [at 11.4 µM].

For the compound `CN1CCN(c2ncc3nc(-c4ccccc4)c(=O)n(Cc4cccs4)c3n2)CC1`, the “activity, negative = inhibition” value is -25.6%.

With `COc1cccc(Cn2c(=O)c(CCc3ccccc3)nc3cnc(N4CCN(C)CC4)nc32)c1`, the AC50 is 7.94 µM (active).

As to `CC(C)NC(=O)N1CCC2(CC1)CCN(C(=O)c1cccn1C)CC2`, the “activity, negative = inhibition” value is -18.1%.

On to `COc1cc2c3cc1Oc1c(OC)c(OC)cc4c1[C@@H](Cc1ccc(O)c(c1)Oc1ccc(cc1)C[C@@H]3N(C)CC2)CN(C)C4`, for which the activity, negative = inhibition is -44.9% [at 11.4 µM].

Turning to `CC(=O)Nc1cccc(C(=O)OCc2ccc(C(=O)Oc3ccc(Cl)cc3)cc2)c1`, the AC50 is 4.47 µM (active).

`CC(=O)Nc1sc2c(c1CN1CCN(C)CC1)CCCC2`: the AC50 is 6.31 µM (active).

As to `Cc1cccc(C)c1NC(=O)CS(=O)CC(=O)Nc1ccc(F)cc1F` (stereo not drawn), the “activity, negative = inhibition” value is -53.4%.

For the compound `COc1ccc(/C=N/NC(=O)CCCOc2ccc(Cl)cc2Cl)cc1[N+](=O)[O-]`, the AC50 is 1 µM (active).

With `O=C(O)[C@@H](O)c1ccc(F)cc1`, the activity, negative = inhibition was 10.1% [at 11.4 µM].

As to `NC(N)=N/N=C\c1ccc(C2CCNCC2)cc1`, the “activity, negative = inhibition” value was 23.7% [at 11.4 µM].

Take `CCOC(=O)CC(NC(=O)c1cccs1)c1ccc(OCC)cc1` (stereo not drawn): the AC50 is 2.82 µM (active).

Take `CN(Cc1ccco1)c1ncncc1-c1ccccc1C(F)(F)F`: the AC50 is 3.98 µM (active).

For `CCNc1ncc2ncc(=O)n(Cc3cccc(OC)c3)c2n1`, the AC50 is 2 µM (active).

With `CC(C)(CC(=O)Nc1ccccc1)C(=O)O`, the activity, negative = inhibition is 43% [at 11.4 µM].

`O=S(=O)(c1ccccc1)N1CCC[C@@]2(CCN(Cc3nccs3)C2)C1`: the AC50 is 7.94 µM (active).

Consider `C=C(CC)C(=O)c1ccc(OCC(=O)O)c(Cl)c1Cl`, for which the activity, negative = inhibition was -9.62% [at 25.6 µM].

For `CCOC(=O)c1cc(NC(=O)c2ccc(OC)cc2)c(=O)oc1-c1ccccc1`, the AC50 is 2.82 µM (active).

Turning to `c1ccc(CCSc2nccn2-c2ccccc2)cc1`, the AC50 was 1.26 µM (active).

Consider `COc1ccc2[nH]cc(CCNc3ncnc4ccc(-c5ccc(C(=O)N(C)C)cc5)cc34)c2c1`, for which the concentration at half-maximal activity (AC50) was 7.94 µM (active).

For `CNc1cc(CS(=O)c2ccccc2)nc(-c2ccccc2)n1` (stereo not drawn), the concentration at half-maximal activity (AC50) was 1.41 µM (active).

As to `S=C1N[C@H](c2ccccc2)N[C@H](c2ccccc2)S1`, the half-maximal activity concentration (AC50) is 3.98 µM (active).

On to `CNS(=O)(=O)c1ccccc1C(=N)c1ccccc1`, for which the “activity, negative = inhibition” value is -10% [at 11.4 µM].

For `C/C(CC(=O)NCc1ccco1)=N\NC(=O)Cc1ccccc1`, the “activity, negative = inhibition” value is -5.7%.

Consider `COCC(=O)N1CCC2(CC1)CN(C(=O)Nc1cccc(F)c1)C2`, for which the “activity, negative = inhibition” value was -7.41%.

`CSc1nc(C)c(CCOC(=O)c2ccccc2)c(=O)[nH]1`: the half-maximal activity concentration (AC50) was 15.8 µM (active).

Take `CN(C)Cc1ccccc1-c1ccc2ncnc(NC3CCNCC3)c2c1`: the “activity, negative = inhibition” value was 0.549%.

As usually defined, the AC50 is the concentration giving half of the maximal activity seen.
